Holding throughout (conditions): Compound concentration 20.0 uM
Assay [1] addresses Tyrosine-protein kinase ABL1 (Homo sapiens) (UniProt P00519).
In assay [2] the target is Bromodomain-containing protein 4 (Homo sapiens) (UniProt O60885).
The target of assay [3] is Cyclin-dependent kinase 2 (Homo sapiens) (UniProt P24941).
The target in assay [4] is Casein kinase I isoform delta (Homo sapiens) (UniProt P48730).
Assay [5] has as its target Glycogen synthase kinase-3 beta (Homo sapiens) (UniProt P49841).
The target in assay [6] is Mitogen-activated protein kinase 1 (Homo sapiens) (UniProt P28482).
Chain of Mitogen-activated protein kinase 1 (Homo sapiens) (P28482 whole entry): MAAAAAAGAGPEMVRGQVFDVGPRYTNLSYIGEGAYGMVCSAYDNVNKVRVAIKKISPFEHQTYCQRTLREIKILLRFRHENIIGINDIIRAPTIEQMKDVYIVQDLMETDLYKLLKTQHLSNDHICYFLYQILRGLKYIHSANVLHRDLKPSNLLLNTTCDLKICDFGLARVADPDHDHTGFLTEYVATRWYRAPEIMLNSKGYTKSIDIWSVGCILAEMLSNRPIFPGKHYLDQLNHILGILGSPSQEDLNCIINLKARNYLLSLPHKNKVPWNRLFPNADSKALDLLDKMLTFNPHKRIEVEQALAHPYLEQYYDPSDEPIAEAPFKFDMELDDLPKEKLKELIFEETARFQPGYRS
For assay [7], the target named is T1, Aurora kinase A (Homo sapiens) (UniProt O14965).
T1 sequence (whole entry): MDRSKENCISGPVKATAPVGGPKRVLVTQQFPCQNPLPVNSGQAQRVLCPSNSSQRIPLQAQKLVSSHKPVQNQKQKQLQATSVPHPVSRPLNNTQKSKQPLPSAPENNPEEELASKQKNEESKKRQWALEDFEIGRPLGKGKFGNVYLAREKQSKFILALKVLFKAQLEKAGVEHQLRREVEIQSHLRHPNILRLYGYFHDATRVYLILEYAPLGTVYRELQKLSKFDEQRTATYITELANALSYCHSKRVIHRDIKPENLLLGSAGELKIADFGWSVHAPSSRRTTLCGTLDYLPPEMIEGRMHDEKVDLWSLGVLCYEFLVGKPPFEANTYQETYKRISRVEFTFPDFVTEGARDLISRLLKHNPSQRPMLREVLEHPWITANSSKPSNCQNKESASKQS

In assay [8] the target is T2, Transcription intermediary factor 1-alpha (Homo sapiens) (UniProt O15164).
T2 sequence (whole entry): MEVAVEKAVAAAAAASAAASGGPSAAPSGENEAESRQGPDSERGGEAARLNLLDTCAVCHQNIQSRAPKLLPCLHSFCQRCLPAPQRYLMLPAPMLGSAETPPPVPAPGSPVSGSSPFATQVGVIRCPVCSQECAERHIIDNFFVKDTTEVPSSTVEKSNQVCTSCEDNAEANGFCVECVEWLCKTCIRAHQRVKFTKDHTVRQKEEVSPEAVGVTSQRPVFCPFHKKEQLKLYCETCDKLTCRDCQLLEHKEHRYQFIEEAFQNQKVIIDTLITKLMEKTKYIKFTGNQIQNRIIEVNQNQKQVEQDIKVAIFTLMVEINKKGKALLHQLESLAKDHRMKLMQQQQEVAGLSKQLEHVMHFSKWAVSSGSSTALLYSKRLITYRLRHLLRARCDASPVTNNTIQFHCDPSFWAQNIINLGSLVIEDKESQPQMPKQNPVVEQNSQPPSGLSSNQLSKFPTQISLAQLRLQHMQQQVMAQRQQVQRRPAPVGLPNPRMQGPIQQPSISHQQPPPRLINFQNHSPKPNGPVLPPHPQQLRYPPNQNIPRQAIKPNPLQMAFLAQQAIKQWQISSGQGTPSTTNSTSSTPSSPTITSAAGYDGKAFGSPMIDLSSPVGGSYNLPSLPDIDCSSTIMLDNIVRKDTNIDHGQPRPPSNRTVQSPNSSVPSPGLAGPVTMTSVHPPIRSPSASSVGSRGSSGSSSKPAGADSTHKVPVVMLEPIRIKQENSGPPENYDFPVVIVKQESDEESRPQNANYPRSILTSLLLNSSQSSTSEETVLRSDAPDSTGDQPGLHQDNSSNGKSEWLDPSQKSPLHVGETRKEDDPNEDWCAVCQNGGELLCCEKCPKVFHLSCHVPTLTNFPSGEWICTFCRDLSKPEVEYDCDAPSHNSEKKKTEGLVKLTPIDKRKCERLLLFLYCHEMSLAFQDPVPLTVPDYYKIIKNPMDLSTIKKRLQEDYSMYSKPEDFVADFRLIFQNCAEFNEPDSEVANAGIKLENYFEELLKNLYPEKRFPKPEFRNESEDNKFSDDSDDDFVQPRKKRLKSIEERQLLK

Structures are written as SMILES. Residues, ends and D or L forms follow the SMILES beside them. *: point of attachment. Cbz = O=C(OCc1ccccc1)*; CH2F = FC*

Chain of Glycogen synthase kinase-3 beta (Homo sapiens) (P49841 whole entry, looked up): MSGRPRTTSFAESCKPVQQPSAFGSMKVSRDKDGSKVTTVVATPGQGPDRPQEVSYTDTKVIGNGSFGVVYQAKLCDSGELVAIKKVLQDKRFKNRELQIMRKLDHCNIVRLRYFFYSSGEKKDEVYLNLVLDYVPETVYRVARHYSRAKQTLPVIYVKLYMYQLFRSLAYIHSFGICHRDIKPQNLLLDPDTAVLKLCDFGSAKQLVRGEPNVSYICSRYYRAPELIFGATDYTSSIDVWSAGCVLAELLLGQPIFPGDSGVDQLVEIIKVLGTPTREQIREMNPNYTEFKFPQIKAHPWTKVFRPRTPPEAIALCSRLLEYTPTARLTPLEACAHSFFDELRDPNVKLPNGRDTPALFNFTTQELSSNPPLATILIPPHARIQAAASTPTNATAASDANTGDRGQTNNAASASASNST
Chain of Tyrosine-protein kinase ABL1 (Homo sapiens) (P00519 whole entry): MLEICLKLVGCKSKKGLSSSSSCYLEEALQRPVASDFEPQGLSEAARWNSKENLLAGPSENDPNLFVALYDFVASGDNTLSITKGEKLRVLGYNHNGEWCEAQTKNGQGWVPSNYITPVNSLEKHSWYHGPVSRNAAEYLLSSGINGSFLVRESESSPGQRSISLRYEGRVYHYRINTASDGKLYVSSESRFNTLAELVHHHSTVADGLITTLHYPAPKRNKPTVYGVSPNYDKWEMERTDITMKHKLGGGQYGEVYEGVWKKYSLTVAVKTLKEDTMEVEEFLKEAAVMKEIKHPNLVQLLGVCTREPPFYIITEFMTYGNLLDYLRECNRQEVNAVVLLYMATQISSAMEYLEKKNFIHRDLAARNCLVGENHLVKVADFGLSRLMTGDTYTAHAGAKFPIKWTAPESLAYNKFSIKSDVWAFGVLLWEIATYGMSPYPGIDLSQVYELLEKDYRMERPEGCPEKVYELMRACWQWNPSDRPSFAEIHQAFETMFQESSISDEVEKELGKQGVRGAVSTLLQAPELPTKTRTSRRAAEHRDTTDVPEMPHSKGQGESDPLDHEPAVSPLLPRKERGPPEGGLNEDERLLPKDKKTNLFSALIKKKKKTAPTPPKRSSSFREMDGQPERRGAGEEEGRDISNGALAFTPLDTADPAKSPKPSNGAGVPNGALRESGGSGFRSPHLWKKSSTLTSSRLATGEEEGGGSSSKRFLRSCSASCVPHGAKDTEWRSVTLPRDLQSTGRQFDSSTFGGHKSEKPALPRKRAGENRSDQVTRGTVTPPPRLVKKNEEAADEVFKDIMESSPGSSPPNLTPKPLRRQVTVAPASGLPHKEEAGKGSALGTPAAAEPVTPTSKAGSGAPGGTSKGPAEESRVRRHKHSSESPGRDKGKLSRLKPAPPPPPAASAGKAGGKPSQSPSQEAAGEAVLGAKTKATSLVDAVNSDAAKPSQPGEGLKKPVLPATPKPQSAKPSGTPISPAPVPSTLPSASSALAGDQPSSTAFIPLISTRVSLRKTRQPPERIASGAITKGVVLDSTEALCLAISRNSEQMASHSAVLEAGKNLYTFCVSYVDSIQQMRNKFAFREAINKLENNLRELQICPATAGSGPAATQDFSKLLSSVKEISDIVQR
Chain of Casein kinase I isoform delta (Homo sapiens) (P48730 whole entry, looked up, canonical isoform): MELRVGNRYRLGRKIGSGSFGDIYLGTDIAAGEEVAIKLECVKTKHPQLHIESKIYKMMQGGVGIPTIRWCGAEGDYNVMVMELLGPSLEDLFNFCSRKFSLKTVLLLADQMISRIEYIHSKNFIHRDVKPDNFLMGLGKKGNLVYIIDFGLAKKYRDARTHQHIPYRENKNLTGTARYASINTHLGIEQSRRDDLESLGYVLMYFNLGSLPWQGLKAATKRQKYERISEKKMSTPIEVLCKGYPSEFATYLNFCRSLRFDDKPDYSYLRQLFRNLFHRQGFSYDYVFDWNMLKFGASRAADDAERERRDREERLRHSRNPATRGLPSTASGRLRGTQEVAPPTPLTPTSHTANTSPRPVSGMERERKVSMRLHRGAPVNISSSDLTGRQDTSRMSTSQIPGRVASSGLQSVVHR

Take `CCn1nc(C2CC2)cc1Nc1nc(C(=O)NC)nc2[nH]c3cc(-c4c(C)noc4C)c(OC)cc3c12`: the ΔTm – broadly, the change in melting temperature against a reference sample – in assay [1] was 0.56 °C; in assay [2] it was 8.71 °C; in assay [3], -0.11 °C; in assay [4] it was -0.18 °C; in assay [5], -1.43 °C; in assay [6], 0.23 °C. Also, the ΔTm was -2.42 °C in assay [7] and 0 °C in assay [8].

`Cn1c(=O)cc(N2CCC[C@@H](N)C2)n(Cc2cc(F)ccc2C#N)c1=O`: the shift in melting temperature (ΔTm) is 0.09 °C in assay [1]; -1.94 °C in assay [2]; 0.46 °C in assay [3]; -0.06 °C in assay [4]; -0.59 °C in assay [5]; 0.52 °C in assay [6]. Besides, the thermal shift (ΔTm) was -0.72 °C in assay [7] and 0.97 °C in assay [8].

`CC(=O)N[C@@H](CC(=O)O)C(=O)N[C@@H](CCC(=O)O)C(=O)N[C@H](C(=O)N[C@@H](CC(=O)O)C(=O)CCl)C(C)C`: the shift in melting temperature (ΔTm) in assay [1] was 0.1 °C; in assay [2] it was -2.64 °C; in assay [3] it was -0.35 °C; in assay [4], -0.06 °C; in assay [5], 0.4 °C; in assay [6], -0.58 °C. The shift in melting temperature (ΔTm) in assay [7] was -1.91 °C; in assay [8] it was -0.93 °C.

On to `Cc1nc(-c2cnc(NC(C)C)n(C)c2=O)ccc1Oc1ccnc(-c2cnn(C)c2)c1`, for which the ΔTm is 13.3 °C in assay [1]; -1.75 °C in assay [2]; 0.63 °C in assay [3]; 0.37 °C in assay [4]; -0.22 °C in assay [5]; -0.25 °C in assay [6]. Besides, the shift in melting temperature (ΔTm) was 0.8 °C in assay [7] and -1.36 °C in assay [8].

On to `O=C(NCCCn1ccnc1)c1cc2nc(-c3ccccc3)cc(-c3ccccc3)n2n1`, for which the ΔTm in assay [1] was 0.26 °C; in assay [2], -2.23 °C; in assay [3] it was -0.13 °C; in assay [4], 0.15 °C; in assay [5] it was -0.59 °C; in assay [6], -2.4 °C. Further, the thermal shift (ΔTm) in assay [7] was -0.86 °C; in assay [8], -0.04 °C.

As to `CN(C)CCCNC(=O)c1ccc(-c2cc(O)c3ncccc3c2)cc1`, the thermal shift (ΔTm) was found to be 1.29 °C in assay [1]; 1.76 °C in assay [2]; 0.45 °C in assay [3]; 0.58 °C in assay [4]; 0.54 °C in assay [5]; 0.28 °C in assay [6]. In addition, the ΔTm in assay [7] was -1.28 °C; in assay [8], 1.21 °C.

Consider `CC(=O)O[C@]1(C(C)=O)CC[C@H]2[C@@H]3CCC4=CC(=O)CCC4=C3[C@@H](c3ccc(N(C)C)cc3)C[C@@]21C`, for which the thermal shift (ΔTm) in assay [1] is 0.29 °C; in assay [2] it was -2.72 °C; in assay [3] it was -0.32 °C; in assay [4], 0.22 °C; in assay [5], -0.83 °C; in assay [6] it was -0.05 °C. Moreover, the values for the thermal shift (ΔTm) in assay [7] and in assay [8] were -1.14 °C and -1.79 °C, respectively.

As for `CSCC[C@H](NC(=O)[C@H](CC(=O)O)NC(C)=O)C(=O)N[C@@H](CCC(N)=O)C(=O)N[C@H](C=O)CC(=O)O` (Ac-DMQD-aldehyde), the thermal shift (ΔTm) in assay [1] was 0.11 °C; in assay [2] it was -1.14 °C; in assay [3], -0.29 °C; in assay [4] it was 0.02 °C; in assay [5], -0.48 °C; in assay [6], -0.4 °C. Besides, the thermal shift (ΔTm) in assay [7] is -1.16 °C; in assay [8], -0.9 °C.

`COC(=O)CC[C@H](NC(=O)[C@H](C)NC(=O)OCc1ccccc1)C(=O)N[C@H](C(=O)N[C@@H](CC(=O)OC)C(=O)CF)C(C)C` (Cbz-AE(OMe)VD(OMe)-CH2F): the thermal shift (ΔTm) in assay [1] was 0.32 °C; in assay [2], -1.14 °C; in assay [3], -0.09 °C; in assay [4], -0.04 °C; in assay [5] it was -0.78 °C; in assay [6] it was -0.86 °C. In addition, the results for the ΔTm in assay [7] and in assay [8] were -1.1 °C and -1.06 °C, respectively.

Take `CS(=O)(=O)n1cc2c(n1)CN([C@H]1CO[C@H](c3cc(F)ccc3F)[C@@H](N)C1)C2`: the ΔTm is 0.01 °C in assay [1]; 1.23 °C in assay [2]; 0.1 °C in assay [3]; -0.33 °C in assay [4]; -0.84 °C in assay [5]; 0.32 °C in assay [6]. For the same compound, the ΔTm in assay [7] was -2.29 °C; in assay [8] it was -0.65 °C.

In the case of `CCC[C@@H]1CNCc2c1[nH]c(=O)c(C#N)c2N1CCC2(CC1)CC2`, the ΔTm in assay [1] was 0.32 °C; in assay [2], -1.86 °C; in assay [3], 0.24 °C; in assay [4] it was 0.29 °C; in assay [5], 0.07 °C; in assay [6], -0.21 °C. Also, the shift in melting temperature (ΔTm) was -0.58 °C in assay [7] and -0.85 °C in assay [8].

The record behind these values is ChEMBL document CHEMBL5724796, “Tm Shift (DSF) assay results for EUbOPEN Chemogenomics Library” (2024).
